Results published in the supplement of paper PMC10681739.
Whole data set: some 4,100 sequences, median “arbitrary fluorescence units” near 780, cut for the highest 2% near 22,000. Shown is part of a subset that was picked to be rich in the highest values.

target: T1, ETS1 (UniProt P14921); test: ETS1 binding intensity (PBM fluorescence), ETS1 alone (arbitrary fluorescence units); higher = stronger binding; conditions: ETS1 concentration 1 nM; RUNX1 concentration 0 nM
T1 sequence: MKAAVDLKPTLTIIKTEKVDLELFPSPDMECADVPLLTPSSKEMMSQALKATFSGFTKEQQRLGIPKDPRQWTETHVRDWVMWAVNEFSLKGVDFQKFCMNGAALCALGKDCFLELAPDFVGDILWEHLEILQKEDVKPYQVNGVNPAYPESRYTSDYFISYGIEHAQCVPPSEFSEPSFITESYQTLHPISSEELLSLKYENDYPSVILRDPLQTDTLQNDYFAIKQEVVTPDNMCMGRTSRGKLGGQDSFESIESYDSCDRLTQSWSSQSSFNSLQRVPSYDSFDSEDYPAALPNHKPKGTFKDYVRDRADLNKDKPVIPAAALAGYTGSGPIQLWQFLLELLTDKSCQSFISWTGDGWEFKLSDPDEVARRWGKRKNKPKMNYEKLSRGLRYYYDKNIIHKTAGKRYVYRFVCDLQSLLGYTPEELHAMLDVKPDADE
Outline: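 Recombinant full-length human ETS1 was applied at 1 nM, without RUNX1, to double-stranded Agilent 4 × 180k arrays of 36-bp genomic probes carrying a mutated RUNX1 partner site, following standard PBM protocols. Detection used an anti-ETS1 antibody (Cell Signaling Technology 14069) and an Alexa488-conjugated secondary antibody, with scanning on a GenePix 4400A. Each sequence was printed as four replicate spots. Binding level is the spot fluorescence intensity, summarised across replicates and not normalised.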

Sequence | ETS1 binding intensity
CAGCTGCAGGCCTGGGTGTACGGAGCCCGGAACAGG | 567
GGTGACGTCAACGCGTTCACCAGCCCGGAAGTGCGC | 1230
TGTTGCCACTGTTAGACTAGAGAGCATCCTGTTGTT | 851
GCCCACGCCGCTGGGAGGTGAGACTGAAGGAAGCAC | 402
GCCCCGGAAGCTCCTTAAGGAGGACCGTGTGAGTTT | 1880
AGGCTCATTTCCTGTTTTCATGTAGTTTAGAGAAAA | 24300
CTCCTGCTCACAGAAGCTCACTGTTTCCTGTCTAGC | 2690
CGAAGAGGAAACAAAGAAAGGTGCTGTTCTGGCGCC | 506
CGATTCCGGATTGGTCCAATTCCAGCGCCGAAGCCC | 673
GGTCACTTCGGCCCAGAGGCCCGCTCTTCCGCTGAG | 564
GCCACTTCCGGTCACTCCCCTCAGCGGCCTCGCGCT | 39600
CTAGCAGCTTCCGAGGGGGCGGCGGCCGGAGCGAGT | 784
AAATCAAAACCCCAATCAGATACCACTTCCTGCCCA | 2350
AAAGCATTTCCTGCCTTGACTTAACTACAAGACAGG | 25700
ACTTGACTTCCTGTGGGGTGTCTGGTGTCTGCACTT | 11700
GCAGGACTTCCTGTGTTGTGCTAACCCCAAATTACA | 22100
AATGAGCCCCAGAACCCTTTTCCTTCCGGCCTGCAC | 1300
TGGAGCTGTTACGGGGTCCGCGGGGAAGTCTTGGCA | 364
TTCACGCTCCGTAAGCTCGCTCCTTCCGGGACGCAG | 643
ATGGATGGGGTTGCTTGCGTGAGGAAATACTTGATG | 524
CTTAGCGGAAGAGGCGTGACCCAGGCGTACCCCAGG | 1380
GAGCTGCAAGTCACAAAGACCGGAAGTGCGCGTACG | 26000
GCTCGTTTGGGGTTACTGACATCCGGCCTTCATTTC | 5140
CCTGAGCGCCCGGAAGGAAGGCTGGGGTAGGTTGTC | 756
TTTATCCTTATTTCCTGGCTTCGCCTACAAGCACAG | 5090
GACTGCGCCGGACGCGCCAGCCCTGCGCGATGACGT | 678
CCAACGAGCACTTCCGCTTCCCGAAGCTCCAGCGGC | 27700

Sequence | ETS1 binding intensity
CCGCTTCCGGCCTTCGCCCGGCTTAGCCGCGTCGCA | 34700
TGGTGCCAAACATCCGCTAGCCAGAGAAAAACCGAC | 6500
CGGGAGCGGCCGAAGTGACGACTTCCGGGATGCTCC | 7380
GCGAGCACTTCCGGTGTGTGAGCCTGCTGTTGCTAC | 32800
GGCAGGAAAGAGCTGATGCATTTCAACAGCAGCCTG | 477
CCCCTCACTTCCCTCAACCCTTCCCATAAACTGGGA | 1620
CCGGGCGCCACTTCCGGTCCCCGTGGACACGTGACC | 53800
GGCTGCGCCGGCTGGGGTGTTCCTCCGACTTCCGGA | 1590
ACCAACCGGAAGTGATCGTGTCGTGGCCGAAGGAGG | 32300
CTCCTGGGCTTGTAGTTAGAACATCCTGCAGCAAAG | 1130
CCTGCTGCTGTCAGCCCTGTCTCTTCCTGTTTCTGC | 1030
GGCTCTGCCGTCCGCTGACAGGAAGACGCTGACGAC | 973
CCGGTCGGGGCTGCAGCCGCTTCCGGAGCCGCGGGC | 3060
GCTTGTCTTCCGGTTTCGTCGCCGCCGTAGGCGCAC | 16700
TCCCTCCTCCGCTCAGACCCACTTCCTGTCTGCTTC | 8330
AGCAACCTACTACCCGGCGCCTGATTCACTTCCCTC | 391
TCCCAGTTTATGGGAAGGGTTGAGGGAAGTGAGGGG | 531
TGACATTTCCGGCCCCACCTCGGCCTGCAGCGCCGC | 40200
TGCTCCACTCGGAAGTGGTGCCGAAGCTCTTCGATG | 905
AGGTACAACACCAGACGGTAGGCCAGGAAATCGCAG | 407
GTGACGTGGCTGTAGGTCTCATTTCCTGCACGGCCT | 2060
CATCTGTTGTCTCCTTGAAGTCACATCCCACAGGAG | 438
TTTTTTCCGCCTGTAGGGTCACATTGGGGTTGATTG | 2790
GCGGAGGGAAGCGGAAATACTTGCAGTGGGGGCGAC | 3700
CTCGGCCAACGCGTGCTCCACTCGGAAGTGGTGCCG | 457
AGCTTCCGAGTCTGTTGTGGAGTGGGAACAGCGACT | 2510
CAAGAGCCGGAAGTCCCTTGTGCCGTAGTCCTTCCC | 9220

Sequence | ETS1 binding intensity
GTCCAACAGCAGCCAGGCAAGCACATCCTGCCCCAC | 1980
CTCTGCTTCCTGTCTTTGAATGCCTCTGTGATTTTC | 13400
TGGCTGTCACTTCCTGTCCCACTGTCGTTCCTGGGA | 20600
GTGTCCTGTGCTCTCCTCTGCGCCACTTCCCTGCCT | 623
CTCCATTATTCCGGCCAGGTGCCCTTCTGGGATAAG | 670
AGTTTTCCGTCGGGCTCCCAGTGACGCCGAAGAGGT | 2580
TGCTTCCGGCGGGCGCTTGCTCCCCGAGGTCGGCAA | 24800
GCGCACTTCCGGGCTGGTGAACGCGTTGACGTCACC | 35400
GGATTTTGGGGTAGCGAACCCCGGGGCCGGAAGCAG | 1080
GTAGGGCCGGACGGCAGGCTCCGGGATAGCGCCACG | 416
CAGGACCCCTGTACTCCGGGTGAAGCGGAAGCGCAG | 667
TCTCCCTGCCCGCGAGTCAAAGCCACTTCCTTTTCC | 917
CTTTCTGTCGAGGTCAGGTTTCCTCTCCTTTATGAA | 437
TCAAGAAAACAGGAAACTCTCAAATCCAAGTTCTGA | 3280
CGGAGCCCAACGACCGGCACTTCCGGGGGGCGGGTG | 5010
TCTGTCGCACATCCGGTGTGAGCTTCGGGGCGGTGG | 22500
TTCTGCTACATCCTGCCCACTCCCTGTGACTTCCAC | 9350
ACGGAGCTGTAGTTTAACGTTTCCGGTTAGTGGCTA | 9670
TAGGTTTGGGGTAGAAGCTGCAGGAACTTCCTGTCC | 1710
CAACAACCGGAAGTGGGGCGGGCCGTAGTACCCGCC | 35100
CCGAGCGCACCAGCTCCCGCGCGTGGTTCCGCCGCT | 324
TGGGGCCTTGTTATCACAGCACTTCCTGTTTGCTTT | 7990
GACAAGATTGCAGGTGGCAACCCCATCCGGTTTGTT | 1400
CTGGGGTCGGGGCGAGGGAGCTGCCGGGGAAGTGAG | 513
CTCGGCCAGGAAGCACTGAGCCACTTCGGCATCGCA | 591
GGACCGGAAGTAGGTTTCTACCCGAGCGCATTTTAC | 27600
